# PubChem BioAssay AID540299 (ICCB-Longwood Screening Facility, Harvard Medical School, 2011)
# Values joined by “and” are separate entries in the source; they are usually repeats but may differ in a detail not shown here. Equal values may be shown once. The campaign covered roughly 100,000 compounds. About 440 (0.44%) were called active. This is one part of a sample in which actives are shown more often than they occur. Rule as the data show it: active = inhibition above about 21% (passing the limit was not always enough); inactive = the rest. The source holds several records for some structures; these can differ, active in one and inactive in another.
# Biological target: 1,4-dihydroxy-2-naphthoyl-CoA synthase (Mycobacterium tuberculosis (strain ATCC 25618 / H37Rv)) (UniProt P9WNP5)
# Sequence (P9WNP5 whole entry, looked up): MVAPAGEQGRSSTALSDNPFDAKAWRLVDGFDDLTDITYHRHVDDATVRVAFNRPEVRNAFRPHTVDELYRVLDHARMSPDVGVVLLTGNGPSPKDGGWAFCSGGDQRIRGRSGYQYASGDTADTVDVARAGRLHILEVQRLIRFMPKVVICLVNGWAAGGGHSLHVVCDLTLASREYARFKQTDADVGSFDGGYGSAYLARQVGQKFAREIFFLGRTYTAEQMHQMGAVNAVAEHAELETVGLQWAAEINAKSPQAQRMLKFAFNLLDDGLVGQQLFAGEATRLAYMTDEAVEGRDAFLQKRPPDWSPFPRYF
# Assay: M. tuberculosis MenB inhibitors, primary screen, biochemical, absorbance (AID 540299)
# Conditions: MenB enzyme assay, absorbance read-out; stronger effect = higher value; concentration not given here
row,Compound,inhibition
1,Cc1ccc(NC(=O)c2nc[nH]c2C(=O)N2CCCCC2)c(C(=O)c2ccccc2)c1,39.3% (active) and -17.8% (inactive)
2,CC(C)(C)c1oc2cc(Br)c(O)cc2c1C(=O)O,-32.6% (inactive)
3,Cc1cc(C(=O)N2CCCC2)on1,-1.16% (inactive)
4,O=C(O)C1CC=CCC1C(=O)NCCc1ccccc1 (stereo not drawn),36% (active)
5,c1cc(-c2nn[nH]n2)ccc1CN1CCCCC1,-0.56% (inactive)
6,Cc1ccc(-c2csc3ncnc(NCCO)c23)cc1,-19.8% (inactive)
7,O=S(=O)(NCCc1ccccc1)c1ccccc1,10.7% (inactive)
8,Cc1oc(-c2ccc(Cl)cc2)nc1CSCC(=O)N1CCc2ccccc21,8.32% (inactive)
9,CCNS(=O)(=O)c1ccc(-c2cc(C)no2)s1,-3.52% (inactive)
10,CC(=O)N(Cc1cc2ccccc2[nH]c1=O)c1ccccc1,-11.4% (inactive)
11,CCOC(=O)c1[nH]cnc1C(=O)NC1CCCCC1,-17.9% (inactive)
12,CCC(=O)c1c(O)ccc2c(C)cc(=O)oc12,2.91% (inactive)
13,O=C(c1cccs1)N1CCCn2c(SCc3ccccc3Cl)nnc21,-21.4% (inactive)
14,CCN(CC)c1ccc2cc(C(N)=O)/c(=N\NC(=O)c3ccccc3)oc2c1,-13.9% (inactive)
15,CN1C(=O)C(C)(C)c2cc(S(=O)(=O)NCCc3ccco3)ccc21,-23.9% (inactive)
16,O=C(O)c1ccc(NC(=O)C2CC2)cc1,0% (inactive)
17,O=C(c1nc(-c2ccc(Cl)cc2)n2c1CCCCC2)N1CCCCCC1,-18.8% (inactive)
18,NS(=O)(=O)c1ccc(NC(=O)Cc2ccccc2F)cc1,-21.5% (inactive)
19,O=C(O)/C(=C/C(=O)c1ccc(F)cc1)Nc1ccc2[nH]c(=O)[nH]c2c1,-9.19% (inactive)
20,CC(=O)n1c2ccccc2c2nc(C)sc21,-21.4% (inactive)
21,CCc1ccc2[nH]c(=O)c(CN(Cc3ccco3)C(=O)c3ccccc3)cc2c1,-39% (inactive)
22,Cn1c(=N)n(CC(=O)C23CC4CC(CC(C4)C2)C3)c2ccccc21,-12% (inactive)
23,Clc1cccc(Nc2nnc(-c3ccc(Br)cc3)o2)c1,1.27% (inactive)
24,Cc1ccc2oc(=O)c3cnn(CC(=O)n4c(C)cc5ccccc54)c3c2c1,-3.43% (inactive)
25,Cc1cc(C)nc(SCC(=O)N2CCCC2c2cccs2)n1 (stereo not drawn),-1.45% (inactive)

row,Compound,inhibition
1,COc1nc2nonc2nc1OC,26.7% (inactive)
2,CCN(c1ccccc1)S(=O)(=O)c1ccc(Sc2nnc(-c3cccs3)n2CC2CCCO2)nc1 (stereo not drawn),-29.5% (inactive)
3,O=C(CN1CCCCC1)N1N=C(c2cccs2)CC1c1ccc(O)cc1 (stereo not drawn),-15.9% (inactive)
4,CCc1ccc(N/N=C(\C#N)C(=O)N2CCN(C)CC2)cc1,-139% (inactive)
5,O=C(NCc1ccco1)OCC(F)(F)F,8.37% (inactive)
6,CN1C(=O)c2cccc(NC(=O)c3ccccc3)c2C1=O,-46.4% (inactive)
7,COc1ccc(OCC(=O)N2CCC(C(N)=O)CC2)cc1,-7.08% (inactive)
8,CCN1C(=O)C2(Sc3ccccc3C2=O)C(=O)N(CC)C1=S,-6.71% (inactive)
9,N#CC(C#N)=Cc1ccc(OC(=O)c2cccs2)cc1,0.71% (inactive)
10,COc1ccc(-c2nc3sc(-c4ccc(OC)cc4)nc3s2)cc1,26.2% (active)
11,CCc1ccc(-c2nnn(Cc3nn[nH]n3)n2)cc1,42.6% (active)
12,O=C1CCC(=O)N1CNc1ccc(-c2ccccc2)cc1,-8.33% (inactive)
13,O=C(CC(NCCc1ccc(Cl)cc1)C(=O)O)c1ccc(Br)cc1 (stereo not drawn),-5.44% (inactive)
14,CN(Cn1nc(Nc2ccccc2F)sc1=S)C1CCCCC1,4.42% (inactive)
15,Cn1nnc(C(O)CNCc2ccc(F)cc2)n1 (stereo not drawn),29.6% (active)
16,CCCCC#Cc1cncc(C(=O)O)c1,-22.8% (inactive)
17,CC(=O)Oc1ccc(N(C(C)=O)S(=O)(=O)c2ccc(Cl)cc2)cc1,-5.01% (inactive)
18,CCO/C=N/c1c(C(=O)OCC)c2nc3ccccc3nc2n1Cc1ccccc1,-29.7% (inactive)
19,CC1CCCC(NC(=O)COC(=O)c2cccc(S(=O)(=O)N(C)C)c2)C1C (stereo not drawn),-17.8% (inactive)
20,O=C1C=C/C(=N\OC(=O)c2ccccc2)C2=C1C1C=CC2C1 (stereo not drawn),-24.3% (inactive)
21,COc1ccccc1OCC(O)CN1CCOCC1 (stereo not drawn),34.9% (active)
22,Cc1ccc2c(c1)c1c3n2CCN(C2CCO2)C3CCC1 (stereo not drawn),-8.76% (inactive)
23,Cc1cc(NC(=O)COC(=O)C2CSC3(C)CCC(=O)N23)no1 (stereo not drawn),-17% (inactive)
24,CN(C)c1ccc(/C=N/NC(=O)NC23CC4CC(CC(C4)C2)C3)cc1,-17% (inactive)
25,CCN(CC)C(=O)N1CCc2cc(OC)c(OC)cc2C1c1cc2cc(C)ccc2n(C(=O)N(CC)CC)c1=O (stereo not drawn),4.68% (inactive)

row,Compound,inhibition
1,CCCc1ccc(OCCNC(C)=O)c(OC)c1,11.5% (inactive)
2,COc1ccccc1CNCCN1CCOCC1,38.3% (active)
3,O=C(COC(=O)Cn1[nH]c(=O)c2ccccc2c1=O)Nc1ncc(Cl)cc1Cl,1.74% (inactive)
4,O=C(OCc1ccc(-c2cc(C(F)(F)F)cc(C(F)(F)F)c2)o1)c1ccc2c(c1)CCO2,-6.53% (inactive)
5,COc1cc(OC)c(NC(=O)C2CCCN(S(=O)(=O)c3ccc4c(c3)oc(=O)n4C)C2)cc1Cl (stereo not drawn),-18.8% (inactive)
6,COc1cc(C)cc(CN2CCN(S(=O)(=O)c3ccccc3C#N)CC2)c1O,-41.6% (inactive)
7,CC(Sc1nnc(COc2ccccc2)n1-c1ccccc1)C(=O)O (stereo not drawn),44.3% (active)
8,Cc1ccccc1Cn1nnc(-c2ccncc2)n1,-48.5% (inactive)
9,O=C1C2N=NN(CC(=O)N(c3ccccc3)c3ccccc3)C2C(=O)N1c1ccc(Cl)cc1 (stereo not drawn),-6.55% (inactive)
10,CN1CCN(n2c(-c3ccc(Cl)cc3)csc2=Nc2ccccc2)CC1,-4.88% (inactive)
11,CC1C(=O)N2CCCc3cc(S(=O)(=O)NCc4ccc(F)cc4)cc1c32 (stereo not drawn),-7.22% (inactive)
12,CCOC(=O)CCSc1ccccn1,-3.2% (inactive)
13,CC(C)c1ccc(-c2noc(C3CCCN(S(C)(=O)=O)C3)n2)cc1 (stereo not drawn),29.2% (active)
14,C/C(=C\C(=O)c1ccccc1)Nc1cccc(O)c1,-47% (inactive)
15,CC1CCCCN1C(=O)c1ccc2ccccc2n1 (stereo not drawn),-16.5% (inactive)
16,Oc1ccc(-c2cccc(-c3ccc(O)cc3)c2)cc1,-21.5% (inactive)
17,CCn1nnnc1SCC(=O)c1ccc(C)cc1C,33.1% (active)
18,COc1ccc(S(N)(=O)=O)cc1C(=O)OC1CCCCC1=O (stereo not drawn),-12.8% (inactive)
19,COc1ccc(C(=O)OCc2ccccn2)cc1,-2.18% (inactive)
20,O=C(Cn1c(=O)oc2ccccc21)N(Cc1ccco1)CC1CCCO1 (stereo not drawn),2.87% (inactive)
21,CC1CN(C(=O)COC(=O)c2c(F)cccc2F)CC(C)O1 (stereo not drawn),-14.9% (inactive)
22,Cc1ccc2c(c1)cc(CN(Cc1ccco1)C(=O)c1ccccc1)c1nnnn12,32.8% (active)
23,CC(C)(C)CNC(=S)NN,-27.8% (inactive)
24,Cn1c(=O)c(=O)n(C)c2cc(N3CCCCC3)c(NS(=O)(=O)c3ccc(Br)s3)cc21,-15.3% (inactive)
25,CS(=O)(=O)Cc1ccccc1,28.2% (active)

row,Compound,inhibition
1,O=C(c1ccco1)N1CCCCCCC1,1.17% (inactive)
2,N#CSc1ccc(N2CCCCC2)cc1,-10.6% (inactive)
3,CN1C(=O)C(C(=O)O)C2CC1Oc1ccccc12 (stereo not drawn),34.4% (active)
4,O=C(COn1nnc2ccccc21)N1CCC(Cc2ccccc2)CC1,-32.5% (inactive)
5,Cc1ccccc1NC(=O)COC(=O)c1ccccc1,4.34% (inactive)
6,CN1C(=O)C(S(=O)(=O)c2ccccc2)C2CC1(C)Oc1ccccc12 (stereo not drawn),11.3% (inactive)
7,COc1ccc(-c2noc(CNC3CCCCC3)n2)cc1,-2.19% (inactive)
8,CC(C)[C@H](NC(N)=O)C(=O)Nc1ccc(Cl)c(Cl)c1,-13.2% (inactive)
9,CCOC(=O)c1ccc2c(c1)[nH]c(=O)c(=O)n2CC,5.07% (inactive)
10,Clc1ncn(CCOc2ccccc2)c1Cl,3.99% (inactive)
11,CC1CCCCN1CC(=O)Nc1cc(C(C)(C)C)nn1-c1ccccc1 (stereo not drawn),7.46% (inactive)
12,CCCC(=O)N1CCN(c2ccc(NC(=O)c3cccc(C)c3OC)cc2Cl)CC1,-14.8% (inactive)
13,COc1cccc(-n2c(=S)sc3c(=O)n4[nH]c(=O)c5ccccc5c4nc32)c1,-24.4% (inactive)
14,O=C(O)c1ccc2[nH]c(=O)c(=O)[nH]c2c1,6.67% (inactive) and 1.98% (inactive)
15,Cc1cccc(COC(=O)Nc2ccc(N3CCCCC3)cc2)c1,-13.2% (inactive)
16,COc1cc(C(=O)Nc2ccc3nc(N4CCN(c5ncccn5)CC4)cc(C)c3c2)cc(OC)c1OC,2.12% (inactive)
17,CCSc1nnc(C2CCN(CC(=O)Nc3ccc(N4CCCCCC4)cc3)CC2)n1C,-53.3% (inactive)
18,Cc1ccc2[nH]c(=O)c(C(c3nnnn3C3CCCC3)N(C)C3CCCCC3)cc2c1 (stereo not drawn),3.2% (inactive)
19,O=S(=O)(/C=C/c1ccccc1)N1CCN(CCc2ccncc2)CC1,-2.97% (inactive)
20,CC(=O)NC1C(Oc2ccccc2)OC(CO)C(O)C1O (stereo not drawn),-6.61% (inactive)
21,CCN(CC)C(=O)COc1ccc(/C(C)=N/NC(=O)Cc2ccccc2)cc1,-14.7% (inactive)
22,CCOC(=O)C1(Cc2ccc(O)cc2)NC(c2ccccc2F)C2C(=O)N(C)C(=O)C21 (stereo not drawn),-10.9% (inactive)
23,O=C(c1ccccc1)N1CCN(c2cccc(Cl)c2)CC1,-21% (inactive)
